{"source": "the supplement of paper PMC11732987", "about": "“Enantioselective OTUD7B fragment discovery through chemoproteomics screening and high-throughput optimisation” (Communications Chemistry, 2025)", "note": "Unmarked numbers belong to inactive results.", "data": [{"compound": "ClCC(=O)NC1(CCCC1)C#N", "experiment": "log2 ratio of Biotin-Ahx-Ub-VS probe labelling (compound/DMSO); higher = less target engagement, active = hit call of the paper (q ≤ 0.05, log2 ratio ≤ -1)", "details": "compound concentration: 50uM; treatment time: 3 h", "procedure": "(§1)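 Round 2 competitive ABPP in HEK293T lysate. Compounds were tested at 50 and 200 µM for 3 h, followed by Biotin-Ahx-Ub-VS enrichment and diaPASEF LC-MS/MS. Values are the average log2 ratio (compound/DMSO) from an unpaired t-test (n=3 treated, n=26 DMSO).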", "values": [{"target": "MINDY4 (UniProt Q4G0A6)", "sequence (Q4G0A6 whole entry)": "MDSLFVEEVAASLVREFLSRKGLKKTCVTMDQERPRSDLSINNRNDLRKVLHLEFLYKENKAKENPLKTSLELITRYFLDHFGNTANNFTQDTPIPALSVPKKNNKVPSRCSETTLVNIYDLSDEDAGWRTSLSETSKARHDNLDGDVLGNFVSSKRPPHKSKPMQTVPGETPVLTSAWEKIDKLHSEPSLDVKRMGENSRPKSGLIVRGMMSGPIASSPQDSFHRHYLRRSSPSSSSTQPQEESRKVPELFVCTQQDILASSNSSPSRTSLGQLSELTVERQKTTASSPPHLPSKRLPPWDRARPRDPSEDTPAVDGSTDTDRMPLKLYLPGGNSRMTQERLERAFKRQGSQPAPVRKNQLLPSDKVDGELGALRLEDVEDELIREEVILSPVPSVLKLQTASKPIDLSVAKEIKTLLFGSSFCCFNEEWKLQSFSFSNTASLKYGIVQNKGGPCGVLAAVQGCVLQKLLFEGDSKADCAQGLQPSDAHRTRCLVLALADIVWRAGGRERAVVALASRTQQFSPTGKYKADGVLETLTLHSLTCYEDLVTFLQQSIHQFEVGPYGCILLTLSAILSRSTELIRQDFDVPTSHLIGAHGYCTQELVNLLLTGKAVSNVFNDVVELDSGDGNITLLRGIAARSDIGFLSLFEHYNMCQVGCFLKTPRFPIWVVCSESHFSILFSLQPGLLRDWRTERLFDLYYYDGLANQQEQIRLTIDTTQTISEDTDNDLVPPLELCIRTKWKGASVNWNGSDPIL", "log2 ratio of Biotin-Ahx-Ub-VS probe labelling": -0.742}, {"target": "UniProt Q9P2H5", "sequence (Q9P2H5 whole entry)": "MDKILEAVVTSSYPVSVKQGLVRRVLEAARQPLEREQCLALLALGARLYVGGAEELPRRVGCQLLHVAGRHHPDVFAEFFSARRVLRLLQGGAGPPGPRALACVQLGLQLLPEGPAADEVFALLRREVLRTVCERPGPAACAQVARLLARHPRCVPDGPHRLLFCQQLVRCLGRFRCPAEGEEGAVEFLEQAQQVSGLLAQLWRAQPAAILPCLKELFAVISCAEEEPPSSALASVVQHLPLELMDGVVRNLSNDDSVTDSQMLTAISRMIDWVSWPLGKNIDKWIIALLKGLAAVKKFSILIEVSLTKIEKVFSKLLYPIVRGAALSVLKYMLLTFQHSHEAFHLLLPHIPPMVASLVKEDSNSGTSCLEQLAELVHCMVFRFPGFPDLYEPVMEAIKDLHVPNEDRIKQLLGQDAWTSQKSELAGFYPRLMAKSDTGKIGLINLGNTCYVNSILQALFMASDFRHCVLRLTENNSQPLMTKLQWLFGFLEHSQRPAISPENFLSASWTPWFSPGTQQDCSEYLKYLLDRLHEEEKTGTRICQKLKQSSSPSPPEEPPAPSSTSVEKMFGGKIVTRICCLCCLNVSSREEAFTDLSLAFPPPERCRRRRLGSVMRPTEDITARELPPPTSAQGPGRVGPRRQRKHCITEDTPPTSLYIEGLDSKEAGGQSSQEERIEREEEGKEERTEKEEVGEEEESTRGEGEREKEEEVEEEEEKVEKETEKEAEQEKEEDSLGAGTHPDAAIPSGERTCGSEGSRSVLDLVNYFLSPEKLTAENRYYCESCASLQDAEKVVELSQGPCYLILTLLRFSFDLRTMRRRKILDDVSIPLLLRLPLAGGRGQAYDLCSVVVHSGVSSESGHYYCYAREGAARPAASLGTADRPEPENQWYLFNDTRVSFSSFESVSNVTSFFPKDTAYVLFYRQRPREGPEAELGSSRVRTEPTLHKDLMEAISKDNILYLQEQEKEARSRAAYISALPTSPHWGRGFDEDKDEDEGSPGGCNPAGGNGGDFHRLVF", "log2 ratio of Biotin-Ahx-Ub-VS probe labelling": -0.223}, {"target": "OTUD4 (UniProt Q01804)", "sequence (Q01804 whole entry)": "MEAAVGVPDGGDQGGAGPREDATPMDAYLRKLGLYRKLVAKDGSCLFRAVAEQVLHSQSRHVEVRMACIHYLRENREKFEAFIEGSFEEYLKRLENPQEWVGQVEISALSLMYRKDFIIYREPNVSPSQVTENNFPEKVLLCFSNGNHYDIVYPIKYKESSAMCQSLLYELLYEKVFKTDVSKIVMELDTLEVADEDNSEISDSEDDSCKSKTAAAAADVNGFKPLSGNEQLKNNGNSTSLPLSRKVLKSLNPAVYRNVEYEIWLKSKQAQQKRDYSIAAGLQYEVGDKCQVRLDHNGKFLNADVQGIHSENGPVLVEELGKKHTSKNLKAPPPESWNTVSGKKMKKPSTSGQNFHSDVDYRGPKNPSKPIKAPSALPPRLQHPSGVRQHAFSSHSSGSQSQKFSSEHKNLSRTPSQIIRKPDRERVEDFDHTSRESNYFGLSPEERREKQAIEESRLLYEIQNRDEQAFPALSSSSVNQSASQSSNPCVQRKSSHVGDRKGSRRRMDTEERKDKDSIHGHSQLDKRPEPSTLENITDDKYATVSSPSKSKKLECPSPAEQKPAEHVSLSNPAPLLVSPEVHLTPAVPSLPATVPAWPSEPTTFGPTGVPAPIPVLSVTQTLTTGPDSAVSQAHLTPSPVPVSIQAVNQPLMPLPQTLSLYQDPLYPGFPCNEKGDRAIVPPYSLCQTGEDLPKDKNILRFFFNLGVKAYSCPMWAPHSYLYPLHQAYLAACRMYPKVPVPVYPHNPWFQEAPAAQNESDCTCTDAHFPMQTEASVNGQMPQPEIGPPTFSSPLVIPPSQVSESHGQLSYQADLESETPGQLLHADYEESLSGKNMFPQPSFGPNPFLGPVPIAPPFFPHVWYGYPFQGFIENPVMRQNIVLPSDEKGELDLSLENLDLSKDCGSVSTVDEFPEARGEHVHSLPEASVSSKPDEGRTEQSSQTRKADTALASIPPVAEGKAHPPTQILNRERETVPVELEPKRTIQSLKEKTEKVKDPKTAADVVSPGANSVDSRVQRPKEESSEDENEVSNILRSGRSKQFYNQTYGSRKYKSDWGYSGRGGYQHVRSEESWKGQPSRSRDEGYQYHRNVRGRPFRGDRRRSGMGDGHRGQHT", "log2 ratio of Biotin-Ahx-Ub-VS probe labelling": "-1.46 (active)"}, {"target": "OTUD6B (UniProt Q8N6M0)", "sequence (Q8N6M0 whole entry)": "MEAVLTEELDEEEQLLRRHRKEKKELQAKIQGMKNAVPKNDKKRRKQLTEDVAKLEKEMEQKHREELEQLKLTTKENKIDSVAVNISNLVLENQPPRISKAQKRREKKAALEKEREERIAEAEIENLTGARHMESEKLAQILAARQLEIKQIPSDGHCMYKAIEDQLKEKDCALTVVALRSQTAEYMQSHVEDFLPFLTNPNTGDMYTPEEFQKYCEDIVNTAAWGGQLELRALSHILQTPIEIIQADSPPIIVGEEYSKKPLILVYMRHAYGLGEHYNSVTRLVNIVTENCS", "log2 ratio of Biotin-Ahx-Ub-VS probe labelling": -0.241}, {"target": "UCHL1 (UniProt P09936)", "sequence (P09936 whole entry, looked up)": "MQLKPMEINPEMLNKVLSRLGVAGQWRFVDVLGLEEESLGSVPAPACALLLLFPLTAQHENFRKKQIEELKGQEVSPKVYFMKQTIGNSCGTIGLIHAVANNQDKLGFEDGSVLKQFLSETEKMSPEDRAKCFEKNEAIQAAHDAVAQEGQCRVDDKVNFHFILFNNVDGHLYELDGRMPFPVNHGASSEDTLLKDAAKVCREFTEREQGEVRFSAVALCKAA", "log2 ratio of Biotin-Ahx-Ub-VS probe labelling": -0.205}, {"target": "USP46 (UniProt P62068)", "sequence (P62068 whole entry)": "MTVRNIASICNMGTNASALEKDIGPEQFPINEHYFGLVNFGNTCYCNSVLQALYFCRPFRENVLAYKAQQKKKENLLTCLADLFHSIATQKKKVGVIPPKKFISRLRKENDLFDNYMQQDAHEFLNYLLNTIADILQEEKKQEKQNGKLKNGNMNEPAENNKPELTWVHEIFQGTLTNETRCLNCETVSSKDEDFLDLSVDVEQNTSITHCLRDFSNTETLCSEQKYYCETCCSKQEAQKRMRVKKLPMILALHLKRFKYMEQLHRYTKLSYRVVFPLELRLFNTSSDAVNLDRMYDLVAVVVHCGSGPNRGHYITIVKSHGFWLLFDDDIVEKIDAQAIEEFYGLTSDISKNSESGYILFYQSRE", "log2 ratio of Biotin-Ahx-Ub-VS probe labelling": -0.274}, {"target": "COPS5 (UniProt Q92905)", "sequence (Q92905 whole entry, looked up)": "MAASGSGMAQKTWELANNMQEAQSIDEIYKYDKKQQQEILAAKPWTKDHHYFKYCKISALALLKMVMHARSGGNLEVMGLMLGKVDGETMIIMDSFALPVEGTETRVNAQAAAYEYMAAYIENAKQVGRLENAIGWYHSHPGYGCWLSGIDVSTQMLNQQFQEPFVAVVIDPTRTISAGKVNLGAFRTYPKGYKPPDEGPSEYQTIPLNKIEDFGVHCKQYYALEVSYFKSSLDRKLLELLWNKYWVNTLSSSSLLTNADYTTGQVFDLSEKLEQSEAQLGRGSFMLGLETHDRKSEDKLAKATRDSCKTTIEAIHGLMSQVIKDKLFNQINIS", "log2 ratio of Biotin-Ahx-Ub-VS probe labelling": 0.531}, {"target": "USP54 (UniProt Q70EL1)", "log2 ratio of Biotin-Ahx-Ub-VS probe labelling": -0.959}, {"target": "EIF3F (UniProt O00303)", "sequence (O00303 whole entry)": "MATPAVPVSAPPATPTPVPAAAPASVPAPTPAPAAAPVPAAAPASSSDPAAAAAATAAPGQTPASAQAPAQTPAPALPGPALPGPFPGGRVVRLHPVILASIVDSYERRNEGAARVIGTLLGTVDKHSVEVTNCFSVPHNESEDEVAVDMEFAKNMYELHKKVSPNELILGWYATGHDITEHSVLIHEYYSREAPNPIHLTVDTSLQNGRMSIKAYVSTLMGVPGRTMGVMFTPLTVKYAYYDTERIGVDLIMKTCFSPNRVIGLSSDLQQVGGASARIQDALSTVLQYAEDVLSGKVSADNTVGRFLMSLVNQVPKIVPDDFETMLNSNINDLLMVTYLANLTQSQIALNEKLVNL", "log2 ratio of Biotin-Ahx-Ub-VS probe labelling": 0.000219}]}, {"compound": "ClCC(=O)NC1(CCCC1)C#N", "experiment": "log2 ratio of Biotin-Ahx-Ub-VS probe labelling (compound/DMSO); higher = less target engagement, active = hit call of the paper (q ≤ 0.05, log2 ratio ≤ -1)", "details": "compound concentration: 200uM; treatment time: 3 h", "procedure": "as §1", "values": [{"target": "MINDY4 (UniProt Q4G0A6)", "log2 ratio of Biotin-Ahx-Ub-VS probe labelling": 0.517}, {"target": "UniProt Q9P2H5", "log2 ratio of Biotin-Ahx-Ub-VS probe labelling": -0.102}, {"target": "OTUD4 (UniProt Q01804)", "log2 ratio of Biotin-Ahx-Ub-VS probe labelling": "-1.76 (active)"}, {"target": "OTUD6B (UniProt Q8N6M0)", "log2 ratio of Biotin-Ahx-Ub-VS probe labelling": -0.219}, {"target": "UCHL1 (UniProt P09936)", "log2 ratio of Biotin-Ahx-Ub-VS probe labelling": -0.155}, {"target": "USP46 (UniProt P62068)", "log2 ratio of Biotin-Ahx-Ub-VS probe labelling": -0.249}, {"target": "COPS5 (UniProt Q92905)", "log2 ratio of Biotin-Ahx-Ub-VS probe labelling": 0.0873}, {"target": "USP54 (UniProt Q70EL1)", "log2 ratio of Biotin-Ahx-Ub-VS probe labelling": "-2.5 (active)"}, {"target": "EIF3F (UniProt O00303)", "log2 ratio of Biotin-Ahx-Ub-VS probe labelling": 0.192}]}]}
